About 79,000 compounds went through this panel and 15% of them were active in at least one assay; those are over-represented in the sample as a whole. A number with no mark means an inactive call. The source made the active and inactive calls. Cut-off read from the data, not from the text of the source: active = growth inhibition above about 70%; inactive = the rest.
Tests used:
[1] = NCI Yeast Anticancer Drug Screen. Data for the rad50 strain (AID 155);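 note: 0% = growth of vehicle-only cultures of the same strain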; settings: S. cerevisiae rad50 strain growth inhibition; at 50.0 µM; stronger effect = higher value
Procedure, shortened: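 Inhibition values express reduced yeast growth in compound-treated cultures relative to vehicle-treated controls.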

[2] = NCI Yeast Anticancer Drug Screen. Data for the mec2-1 strain (AID 157); settings: S. cerevisiae mec2-1 strain, at 50.0 µM, stronger effect = higher value
Procedure, shortened: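 Mutant yeast (mec2-1) grown with compound; growth inhibition relative to vehicle control reported.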

[3] = NCI Yeast Anticancer Drug Screen. Data for the sgs1 mgt1 strain (AID 161);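 note: 0% = growth of cultures given vehicle only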; settings: S. cerevisiae sgs1 mgt1 strain, at 50.0 µM, stronger effect = higher value
Procedure, shortened: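 This yeast growth screen uses a strain with defined DNA-repair lesions; compound-treated growth is compared with vehicle-treated growth.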

[4] = NCI Yeast Anticancer Drug Screen. Data for the cln2 rad14 strain (AID 165);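 note: 0% = growth equal to vehicle treated cultures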; settings: S. cerevisiae cln2 rad14 strain, at 50.0 µM, stronger effect = higher value
Procedure, shortened: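 Readout is yeast growth inhibition versus vehicle-treated controls, using a strain with cln2 and rad14 alterations exposed to compound.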

[5] = NCI Yeast Anticancer Drug Screen. Data for the bub3 strain (AID 167); settings: S. cerevisiae bub3 mutant strain, at 50.0 µM, stronger effect = higher value
Procedure, shortened: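 Steps: expose the mutant yeast strain to compound; grow alongside vehicle-treated cultures; measure growth; express inhibition against the vehicle cultures.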

[6] = NCI Yeast Anticancer Drug Screen. Data for the mlh1 rad18 strain (AID 175); settings: S. cerevisiae mlh1 rad18 strain growth inhibition; at 50.0 µM; stronger effect = higher value
Procedure, shortened: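 Genetically defined yeast (DNA repair-deficient) exposed to compounds; growth inhibition determined relative to vehicle.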

| SMILES | growth inhibition [1] | growth inhibition [2] | growth inhibition [3] | growth inhibition [4] | growth inhibition [5] | growth inhibition [6] |
| --- | --- | --- | --- | --- | --- | --- |
| O=Cc1ccccc1S(=O)(=O)O | 6.65% | 7.4% | -6.5% | -45.4% | 11.2% | -13.2% |
| C[Si](C)(C)Nc1ncnc2c1ncn2[Si](C)(C)C | 14.6% | 4.85% | 21.6% | -9.3% | 2.85% | 7.05% |
| CC(O)(c1ccccc1)C1CC1c1ccccc1 (stereo not drawn) | 29.9% | -3.5% | 20.8% | -17.2% | -12.5% | 6.3% |
| O=C(Nc1ccccc1)Oc1ccc(Cl)cc1Cc1ccccc1 | 99.7% (active) | 99.8% (active) | 99.8% (active) | 99.8% (active) | 99.8% (active) | 99.8% (active) |
| CC(C(O)c1ccccn1)[N+](=O)[O-] (stereo not drawn) | -11.4% | 1.55% | -7.1% | -21.1% | -10.7% | -3.4% |
| CN(C)[C@@H]1C(=O)C(C(=O)NCNc2cccc(C(=O)O)c2C(=O)O)=C(O)[C@@]2(O)C(=O)C3=C(O)c4c(O)cccc4[C@@](C)(O)[C@H]3C[C@@H]12 | 2.95% | 6.45% | 21.8% | -17.2% | -1.1% | 31.4% |
| CCOC(=O)c1cnc(NCCCNc2ncc(C(=O)OCC)c(=O)[nH]2)[nH]c1=O | -2.65% | 4% | -2.6% | -44.9% | 3.8% | 10.3% |
| O=c1[nH]c(=O)n(C2CC(O)C(CO)O2)c2ncncc12 (stereo not drawn) | -0.85% | -0.3% | 4.45% | 2.15% | -10.1% | -57.1% |
| CC1=Nc2c(ccc3c2C(=O)c2ccccc2C3=O)NC(c2ccncc2)C1 (stereo not drawn) | 31.1% | 5% | 47.6% | 17.6% | 0.35% | 12.4% |
| O=C(O)CC(NC(=O)C(CC(=O)OCc1ccccc1)NC(=O)OCc1ccccc1)C(=O)OCc1ccccc1 (stereo not drawn) | 44.5% | 20.6% | 27.4% | 24.4% | -5.8% | 36.6% |
| Cc1cn(C2OC(CO)C(O)C(O)C2O)c(=O)[nH]c1=O (stereo not drawn) | -1.4% | 5.65% | -5.45% | -3.2% | 15.2% | 0.9% |
| N#CC(C#N)=C(N)/C(C#N)=C/c1ccc2[nH]ccc2c1 | -11% | 6.95% | -29.2% | -24.9% | -26.6% | -24.1% |
| COC(=O)C1(Cc2ccccc2)Cc2ccccc2C1=O (stereo not drawn) | -3.1% | 3% | 37.7% | 33.9% | 39.2% | -3% |
| NNC(=O)c1ccc(-c2ccc[nH]2)[nH]1 | 10.7% | 0.7% | -20.9% | -75.5% | -14.4% | 5% |
| CC1CCC(=O)C(C(=O)CC2CC(=O)NC(=O)C2)C1 (stereo not drawn) | 31.6% | 1.45% | 19.7% | -30.3% | 2.3% | 4.55% |
| Cc1cc2nc(/C(C#N)=C/c3cc(Cl)cc(Cl)c3O)[nH]c2cc1C | 16.2% | 22.4% | 33% | 28.1% | 19.4% | -3.35% |
| CC(=O)Oc1cccc2c(/C=N/NC(N)=S)ncc(C)c12 | 87.6% (active) | 78.3% (active) | 86.7% (active) | 83.5% (active) | 84.6% (active) | 90.3% (active) |
| O=c1ccc2c(-c3ccccc3S(=O)(=O)O)c3ccc(O)c(O)c3oc-2c1O | 3.45% | 13.3% | -4.4% | 11% | 15.6% | 4.4% |
| CC(=O)OCC1OC(Nc2[nH]c(=O)n(C)c(=O)c2-c2csc(N)n2)C(OC(C)=O)C(OC(C)=O)C1OC(C)=O (stereo not drawn) | -12.8% | -25.6% | -32.9% | 27.4% | -8.9% | -8.6% |

| SMILES | growth inhibition [1] | growth inhibition [2] | growth inhibition [3] | growth inhibition [4] | growth inhibition [5] | growth inhibition [6] |
| --- | --- | --- | --- | --- | --- | --- |
| CSc1nc2c(nc(N)n2C2OC(CO)C(O)C(O)C2O)c(=O)n1C (stereo not drawn) | 3.1% | 20% | 26.3% | 33.9% | 11.2% | 39.4% |
| CCCNCC(O)COc1ccc2c3c(c(=O)oc2c1)CCC3 (stereo not drawn) | 1.15% | 10.8% | -23.9% | -8.25% | -29.8% | -15.8% |
| CCOC(=O)c1cc2c(C(=O)c3ccc([N+](=O)[O-])cc3)c(C(C)=O)ccc2[nH]1 | 3.15% | -0.45% | -1.2% | -3.55% | 19% | -45.6% |
| CCNC(=O)NS(=O)(=O)c1ccc(Sc2ccc(Cl)cc2)nc1 | -5.8% | -2.95% | -7.5% | -5.7% | -0.55% | -0.4% |
| CCOC(=O)C(=O)N1Cc2cc3c(cc2C2CC(O)C(O)CC21)OCO3 (stereo not drawn) | -8.2% | -3.9% | -1.1% | 6.05% | 2.85% | 5.85% |
| ON=C(c1ccccc1)c1ccccc1 | -0.15% | -3.8% | -2.05% | -7.2% | -1.95% | -2.95% |
| CN(C)CNc1ncnc2onc(-c3ccccc3)c12 | 10.1% | 14.5% | 13.7% | 11.6% | -5.5% | -4.15% |
| O=C1CCC(=O)N1Cc1ccc(Cl)cc1 | -4.7% | 5.5% | -1.1% | -13.6% | -3.8% | -4.1% |
| CCOC(=O)c1cc2cc([N+](=O)[O-])ccc2[nH]1 | 10% | 9.5% | 0% | 5.65% | -7.2% | 16.4% |
| O=C(O)CSc1ccccc1 | 39.5% | 18.4% | 17.8% | 13.3% | 20.6% | 0.15% |
| CSc1nc(-c2ccccc2)c(C(=O)NC(C)CN2CCCCC2)s1 (stereo not drawn) | 13.5% | 5.15% | 7.45% | 11% | -3.2% | 11.1% |
| O=C1OC2C(O1)C1(c3ccccc3)OC2(c2ccccc2)c2ccccc21 (stereo not drawn) | -5.9% | 19.2% | 13.5% | -57.2% | 4.85% | 45.1% |
| CCCCCCCCCCCC(=O)NC(=S)Nc1ccc(N(C)C(C)=O)cc1 | 90.5% (active) | 92.8% (active) | 92.5% (active) | 87.6% (active) | 90% (active) | 91.9% (active) |
| CCOC(=O)C1C(C)=CC(=O)CC1CC (stereo not drawn) | 24.3% | -10.7% | 14.8% | -1.05% | -3.85% | 22.5% |
| COC(CCC#N)c1ccc(Cl)cc1 (stereo not drawn) | -31.9% | -20.6% | -26.6% | 1.7% | -31.9% | -26.6% |
| CC(=O)Nc1ccc(-c2cn3ccccc3n2)cc1 | 6.6% | -1.5% | 20.7% | 25.6% | 13.7% | 21.8% |
| O=C(CC(O)(C(F)(F)F)C(F)(F)F)c1cccc(S(=O)(=O)N2CCOCC2)c1 | 7.05% | 5.9% | 8.5% | 8.05% | 0.6% | 22.8% |
| Brc1ncnc2c1ncn2C1CCCO1 (stereo not drawn) | -21.3% | -12.8% | -1.5% | -29.6% | 34.4% | -32.2% |
| CC1(C)C([N+](C)(C)C)CS1(=O)=O (stereo not drawn) | 1.9% | -18.9% | -13.8% | -11.1% | 9.65% | -6.45% |

From PubChem BioAssay (NCI)
